High-throughput results as filed in PubChem.
HEK293 tox: cytotoxicity counter-screen for GLP-1 receptor inverse agonists | AID 624418 | HEK293 cAMP-luciferase reporter cells, luminescence, 24 h | Potency, µM (top dose mostly 38.3 µM), hits mostly inhibitors | 410,000 compounds, 0.13% hits;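 also: loss of luciferase light is scored as toxicity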
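A 23 nL compound transfer followed 12 hours of cell culture at 37 deg C; exposure then lasted 24 hr. Luciferase assay detection reagent was dispensed and plates read for luminescence after a 12 min room-temperature wait.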
DRD3 antagonist: D3 dopamine receptor (human) antagonism; P35462; D3R cells, DiscoveRx beta-arrestin luminescence, antagonist mode; hits give low values; max response, negative = inhibition, %; 360,000 compounds, 2.5% hits; AID 652054; in the data active = max response below about -50%; inconclusive = no clear call, values can overlap the other calls
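Cells expressing the human receptor were seeded at 1500 cells/well, incubated overnight at 37 degrees C in 5% CO2, then exposed to library compounds with dopamine controls for 90 minutes at 37 degrees C before luminescent detection.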
GLP-1R inv ag: acts as inverse agonist at human GLP-1 receptor; P43220; HEK293 GLP-1R CRE-luciferase, luminescence, 24 h; GLP-1R form is constitutively active; Potency, µM (doses to about 38.3 µM), usual class: inhibitors; 410,000 compounds, 1.6% hits; AID 624417; also: nearly all actives have a fitted effect of over 55% in size
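qHTS in 1536-well format: reporter HEK293 cells expressing constitutive GLP-1R activity in DMEM + 10% Nu serum, 24 hr with compounds at 37 deg C, luminescence read after 12 min with detection reagent.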
ClpP mod: qHTS Assay for Activators of ClpP; purified B. subtilis ClpP, FRET peptide cleavage, 20 min; 340,000 compounds, 1.9% hits; ATP-dependent Clp protease proteolytic subunit (Bacillus subtilis (strain 168)), P80244; Potency, µM (highest dose often 57.5 µM); active = well fitted falling curve with a large enough effect; inconclusive = small, poorly fitted or top-dose-only effect; inactive = no such curve, though single readings can be large or run the other way; also: the source files actives as falling curves though it sought activators and does not explain the sign; nearly all actives have a fitted effect of over 65% in size
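Buffer: 100 mM Tris/HCl pH8, 100 mM KCl, 0.05% low protease BSA, 2.5% glycerol, 0.01% Tween-20. ClpP 10 microg/mL final; 20 min RT; delta FRET normalized to ADEP and DMSO controls.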
DRD3 agonist: activates the human D3 dopamine receptor; 410,000 compounds, 0.58% hits; D3R DiscoveRx beta-arrestin cells, luminescence, 90 min; P35462; max activation, %; in the data active = max activation above about 30%
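Cells at 1500/well, incubated overnight, then treated with pinned compounds (dopamine as control) for 90 min at 37 degrees C. DiscoveRx reagent added for 30 - 60 minutes at room temperature; luminescence read.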
GLP1R ag: activates the human GLP-1 receptor | Potency, µM (series often up to 45.6 µM), hits mostly activators | P43220 | AID 624172 | 380,000 compounds, 0.007% hits | HEK293 GLP-1R CRE-luciferase, luminescence, 4-6 h; cells express a hypersensitive GLP-1R form
Large screens that a line does not name were inactive. An excerpt weighted towards active compounds, which were near 5.7% of everything screened. Unless noted, calls follow the shape of the dose curve; as a rule, active = well fitted curve in the direction sought with a large enough effect; inconclusive = small, poorly fitted or top-dose-only effect, or another doubt; inactive = no such curve, though single readings can be large; an effect the other way counts as inactive or inconclusive.

CCCn1c(=NC(=O)c2cc3ccccc3o2)c(C(=O)OCC)cc2c(=O)n3ccccc3nc21	none (no result: DRD3 antagonist, GLP1R ag)
CCCCCn1nc(C)c(/C=N/NC(=O)c2ccoc2C)c1C	none
COc1ccc(-c2noc(N(c3cccc(Cl)c3)c3nc(-c4ccc(OC)c(OC)c4)no3)n2)cc1OC	none (no result: DRD3 antagonist)
COc1cccc(OC)c1OCC(O)CN1CCN(c2ccc(F)cc2)CC1 (centres undefined)	DRD3 antagonist -77 (no result: ClpP mod)
Cc1cc(C)c(S(=O)(=O)c2ccccc2)c(OC(=O)c2c(F)cccc2F)n1	none (no result: ClpP mod)
O=C(CN1CCN(c2ccccc2F)CC1)c1ccc2cc[nH]c2c1	DRD3 antagonist -63
O=C(Cn1c(=O)c2cc(Cl)ccc2n2nncc12)Nc1ccccc1	none (no result: DRD3 antagonist)
c1ccc(SCCN2CCN(c3ccccc3)CC2)cc1	DRD3 antagonist -103, GLP-1R inv ag inconclusive
CCOC(=O)c1c(-c2ccccc2)oc2ccc(OCc3ccc(C)cc3)cc12	none (no result: DRD3 antagonist, GLP1R ag)
Oc1c(C(Nc2ccccn2)c2cccnc2)cc(Cl)c2cccnc12 (centres undefined)	DRD3 antagonist -121.2, GLP-1R inv ag inconclusive
CC(=O)Nc1ccc(NC(=O)C(NC(=O)c2ccc(Cl)cc2)C(C)C)cc1 (centres undefined)	none
Cc1ccc(NC(=O)CNC(c2ccccc2)c2ccccc2)c(F)c1	GLP-1R inv ag 11µM
CC(C)(C)OC(=O)N1CCC(c2c(C(=O)N3CCOCC3)cnn2-c2cccc(F)c2)CC1	DRD3 agonist 73.9 (no result: DRD3 antagonist, GLP1R ag)
CCN(CC)c1nc(C#N)cc(-c2ccc(OC)cc2)n1	GLP-1R inv ag inconclusive, ClpP mod 35µM
CC(=O)c1cccc(NC(=O)C(Cc2ccccc2)NS(=O)(=O)c2ccc(Br)s2)c1 (centres undefined)	none (no result: DRD3 antagonist, GLP1R ag)
COc1ccc(NC(=O)C(NC(=O)/C=C\c2ccc3c(c2)OCO3)c2ccc(OC)cc2)cc1 (centres undefined)	none (no result: DRD3 antagonist, GLP1R ag)
CCOC(=O)c1c2c(n(-c3ccc(OC)cc3)c1C)C(=O)C(=O)c1ccccc1-2	HEK293 tox 3.16µM, GLP-1R inv ag inconclusive
CCN1CCN(C(=O)c2ccc3c(=O)n(Cc4ccccc4OC)c(=S)[nH]c3c2)CC1	DRD3 antagonist -50
Cc1cc(C)c(S(=O)(=O)Nc2cc(Cl)c3oc4c(c3c2)C(=O)CCC4)cc1C	none (no result: DRD3 antagonist, GLP1R ag)
CO/N=C(/c1nonc1N)N1CCN(c2ccc([N+](=O)[O-])cc2)CC1	none
Cc1ccc2oc(C(=O)Nc3c(C(=O)c4ccc(C)c(F)c4)oc4ccccc34)cc(=O)c2c1	none (no result: DRD3 antagonist, GLP1R ag)
NC(=O)C(c1ccc(Br)cc1)c1ccc(C(=O)c2ccccc2)cc1 (centres undefined)	GLP-1R inv ag 11µM (no result: ClpP mod)
COc1ccc(N2CCN(CC(O)COc3ccc(C(C)(C)C)cc3)CC2)cc1 (centres undefined)	GLP-1R inv ag inconclusive (no result: DRD3 antagonist, GLP1R ag)
COCCCNC(=S)N1CCC(C(=O)c2ccc(Cl)cc2)CC1	DRD3 antagonist inconclusive, GLP-1R inv ag 5.62µM
CCOC(=O)C1=C(CN(CC)Cc2ccccc2)NC(=O)NC1c1ccc(Cl)cc1 (centres undefined)	GLP-1R inv ag 10µM (no result: DRD3 antagonist)
CC1(C(=O)NCc2ccc(F)c(F)c2)Cc2c(-c3ccccc3)ccnc2O1 (centres undefined)	GLP-1R inv ag inconclusive
COc1ccc(-c2cc(-c3ccc(C)cc3)nc3c2COc2ccccc2-3)cc1	none (no result: DRD3 antagonist)
CCOC(=O)c1noc2ncnc(N3CCN(c4cccc(Cl)c4)CC3)c12	none (no result: DRD3 antagonist, GLP1R ag)
CCOC(=O)CNc1ncc([N+](=O)[O-])cc1C#N	none
CC(C)Oc1cccc(NC(=O)C2(C)CCCN2C(=O)C(C)C)c1 (centres undefined)	none
CCN1C(=O)[C@H]2[C@@H](c3ccc(-c4cccc(Cl)c4)cc3)N[C@@](C)(C(=O)OC)[C@H]2C1=O	GLP-1R inv ag 11µM
O=c1[nH]c2ccccc2n1CCCN1CCN(C(c2ccccc2)c2ccccc2)CC1	none (no result: HEK293 tox, DRD3 antagonist, GLP-1R inv ag, ClpP mod)
CC(C)N(C(=O)[C@H]1CC(CC(=O)NCCC2=CCCCC2)C(=O)N2CCc3c([nH]c4ccccc34)[C@]12C)C(C)C (some centres undefined)	none
